In PubChem BioAssay (NCI):
The panel holds about 79,000 compounds, 15% with a hit somewhere; the sample as a whole holds those more often. Values without a mark were called inactive. Activity calls are given as the source filed them. Rule as the data show it: active = growth inhibition above about 70%; inactive = the rest.

Key:
[1] = NCI Yeast Anticancer Drug Screen. Data for the rad52 strain (AID 147);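 also: 0% = growth of vehicle-treated control cultures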; settings: S. cerevisiae rad52 mutant growth inhibition, stronger effect = higher value
Method in brief: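 The repair-mutant yeast strain was incubated with compounds, then growth was read and inhibition derived relative to vehicle.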

[2] = NCI Yeast Anticancer Drug Screen. Data for the wt1 strain (AID 149);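 also: 0% = growth of vehicle-treated wt1 cultures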; settings: S. cerevisiae wt1 strain (SPY 50644) growth inhibition, stronger effect = higher value
Method in brief: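 Compounds are added to wt1 yeast cultures. Growth is then measured. Inhibition is expressed relative to vehicle-treated controls.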

[3] = NCI Yeast Anticancer Drug Screen. Data for the rad50EPP+ strain (AID 151);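 also: 0% = growth of vehicle-treated control cultures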; settings: S. cerevisiae rad50 mutant strain, stronger effect = higher value
Method in brief: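 Vehicle-normalised growth inhibition; rad50EPP+ yeast strain, altered in DNA damage repair, compound-treated.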

[4] = NCI Yeast Anticancer Drug Screen. Data for the mgt1 strain (AID 153); settings: S. cerevisiae mgt1 mutant growth inhibition, stronger effect = higher value
Method in brief: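 Vehicle-normalized growth inhibition is determined in mgt1 yeast, a strain selected for a defined alteration in DNA repair or cell cycle control.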

[5] = NCI Yeast Anticancer Drug Screen. Data for the rad50 strain (AID 155);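 also: 0% = growth of vehicle-only cultures of the same strain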; settings: S. cerevisiae rad50 strain growth inhibition, stronger effect = higher value
Method in brief: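 Inhibition values express reduced yeast growth in compound-treated cultures relative to vehicle-treated controls.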

[6] = NCI Yeast Anticancer Drug Screen. Data for the mec2-1 strain (AID 157); settings: S. cerevisiae mec2-1 strain, stronger effect = higher value
Method in brief: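 Mutant yeast (mec2-1) grown with compound; growth inhibition relative to vehicle control reported.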

[7] = NCI Yeast Anticancer Drug Screen. Data for the rad14 strain (AID 159);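 also: 0% = growth of vehicle-treated control cultures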; settings: S. cerevisiae rad14 strain growth inhibition, stronger effect = higher value
Method in brief: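 A mutant yeast strain defective in DNA damage repair is treated with compound; inhibition of its growth is scored against untreated, vehicle-exposed cultures.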

[8] = NCI Yeast Anticancer Drug Screen. Data for the sgs1 mgt1 strain (AID 161);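 also: 0% = growth of cultures given vehicle only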; settings: S. cerevisiae sgs1 mgt1 strain, stronger effect = higher value
Method in brief: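 Percent growth inhibition was derived by comparing compound-exposed mutant yeast with vehicle-exposed cultures. The strain carries alterations in DNA damage repair.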

[9] = NCI Yeast Anticancer Drug Screen. Data for the cln2 rad14 strain (AID 165);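 also: 0% = growth equal to vehicle treated cultures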; settings: S. cerevisiae cln2 rad14 strain, stronger effect = higher value
Method in brief: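 Readout is yeast growth inhibition versus vehicle-treated controls, using a strain with cln2 and rad14 alterations exposed to compound.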

[10] = NCI Yeast Anticancer Drug Screen. Data for the bub3 strain (AID 167); settings: S. cerevisiae bub3 mutant strain, stronger effect = higher value
Method in brief: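 Steps: expose the mutant yeast strain to compound; grow alongside vehicle-treated cultures; measure growth; express inhibition against the vehicle cultures.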

[11] = NCI Yeast Anticancer Drug Screen. Data for the wt2 strain (AID 169);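 also: 0% = growth of vehicle-treated yeast cultures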; settings: S. cerevisiae wt2 strain growth inhibition, stronger effect = higher value
Method in brief: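 Against vehicle-treated controls, the growth of yeast exposed to each compound was compared, and the inhibition was recorded.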

[12] = NCI Yeast Anticancer Drug Screen. Data for the mlh1 strain (AID 171);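 also: 0% = growth of vehicle-treated control cultures of the same strain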; settings: S. cerevisiae mlh1 strain growth inhibition, stronger effect = higher value
Method in brief: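 Measured: yeast growth. Reference: vehicle-treated controls. Organism: strain with a defined alteration affecting DNA damage repair or cell cycle control, treated with compound.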

[13] = NCI Yeast Anticancer Drug Screen. Data for the sgs1 strain (AID 173);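 also: 0% = growth of vehicle-only control cultures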; settings: S. cerevisiae sgs1 mutant, stronger effect = higher value
Method in brief: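 Each compound was added to cultures of the altered yeast strain. Growth was recorded, and inhibition was derived by comparison with vehicle controls.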

[14] = NCI Yeast Anticancer Drug Screen. Data for the mlh1 rad18 strain (AID 175); settings: S. cerevisiae mlh1 rad18 strain growth inhibition, stronger effect = higher value
Method in brief: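 Genetically defined yeast (DNA repair-deficient) exposed to compounds; growth inhibition determined relative to vehicle.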

[15] = NCI Yeast Anticancer Drug Screen. Data for the rad18 strain (AID 177); settings: S. cerevisiae rad18 mutant growth inhibition, stronger effect = higher value
Method in brief: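 Vehicle-treated cultures served as the baseline for scoring compound-induced growth inhibition in DNA-repair-mutant yeast.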

[16] = NCI Yeast Anticancer Drug Screen. Data for the CLN2oe strain (AID 163);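 also: 0% = growth of vehicle-only control cultures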; settings: S. cerevisiae CLN2oe strain, stronger effect = higher value
Method in brief: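 Compounds are applied to yeast harbouring a defined cell-cycle control change; reduced growth compared with vehicle-treated controls gives the value.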

[17] = at 5.0 µM (retest, dose inferred, filed as 0.5)
[18] = at 50.0 µM (retest, dose inferred, filed as 5.0)

## CC(C)=CCc1c2c(c(O)c3c(=O)c(-c4ccc(O)c(O)c4)coc13)C=CC(C)(C)O2
[1]; at 1.2 µM
  growth inhibition: -32%
[1]; at 3.7 µM
  growth inhibition: -19%
[1]; at 11.0 µM
  growth inhibition: 96% (active)
[1]; at 33.0 µM
  growth inhibition: 93% (active)
[1]; at 100.0 µM
  growth inhibition: 87% (active)
[2]; at 1.2 µM
  growth inhibition: -20%
[2]; at 3.7 µM
  growth inhibition: -32%
[2]; at 11.0 µM
  growth inhibition: 79% (active)
[2]; at 33.0 µM
  growth inhibition: 93% (active)
[2]; at 100.0 µM
  growth inhibition: 89% (active)
[3]; at 1.2 µM
  growth inhibition: -63%
[3]; at 3.7 µM
  growth inhibition: -42%
[3]; at 11.0 µM
  growth inhibition: -21%
[3]; at 33.0 µM
  growth inhibition: -8%
[3]; at 100.0 µM
  growth inhibition: -31%
[4]; at 1.2 µM
  growth inhibition: -55%
[4]; at 3.7 µM
  growth inhibition: -33%
[4]; at 11.0 µM
  growth inhibition: 94% (active)
[4]; at 33.0 µM
  growth inhibition: 92% (active)
[4]; at 100.0 µM
  growth inhibition: 87% (active)
[5]; at 1.2 µM
  growth inhibition: -36%
[5]; at 3.7 µM
  growth inhibition: -17%
[5]; [17]
  growth inhibition: -3%
[5]; at 11.0 µM
  growth inhibition: 93% (active)
[5]; at 33.0 µM
  growth inhibition: 93% (active)
[5]; [18]
  growth inhibition: 91% (active)
[5]; at 50.0 µM
  growth inhibition: 84.8% (active)
[5]; at 100.0 µM
  growth inhibition: 88% (active)
[6]; at 1.2 µM
  growth inhibition: -89%
[6]; at 3.7 µM
  growth inhibition: -93%
[6]; [17]
  growth inhibition: 30%
[6]; at 11.0 µM
  growth inhibition: 87% (active)
[6]; at 33.0 µM
  growth inhibition: 91% (active)
[6]; [18]
  growth inhibition: 93% (active)
[6]; at 50.0 µM
  growth inhibition: 88% (active)
[6]; at 100.0 µM
  growth inhibition: 85% (active)
[7]; at 1.2 µM
  growth inhibition: -72%
[7]; at 3.7 µM
  growth inhibition: -68%
[7]; at 11.0 µM
  growth inhibition: 91% (active)
[7]; at 33.0 µM
  growth inhibition: 91% (active)
[7]; at 100.0 µM
  growth inhibition: 87% (active)
[8]; [17]
  growth inhibition: 18%
[8]; [18]
  growth inhibition: 93% (active)
[8]; at 50.0 µM
  growth inhibition: 87.5% (active)
[9]; [17]
  growth inhibition: 23%
[9]; [18]
  growth inhibition: 92% (active)
[9]; at 50.0 µM
  growth inhibition: 83.5% (active)
[10]; at 1.2 µM
  growth inhibition: -29%
[10]; at 3.7 µM
  growth inhibition: -28%
[10]; [17]
  growth inhibition: 14%
[10]; at 11.0 µM
  growth inhibition: 90% (active)
[10]; at 33.0 µM
  growth inhibition: 93% (active)
[10]; [18]
  growth inhibition: 92% (active)
[10]; at 50.0 µM
  growth inhibition: 84.8% (active)
[10]; at 100.0 µM
  growth inhibition: 87% (active)
[11]; at 1.2 µM
  growth inhibition: -50%
[11]; at 3.7 µM
  growth inhibition: -52%
[11]; at 11.0 µM
  growth inhibition: 77% (active)
[11]; at 33.0 µM
  growth inhibition: 92% (active)
[11]; at 100.0 µM
  growth inhibition: 87% (active)
[12]; at 1.2 µM
  growth inhibition: 5%
[12]; at 3.7 µM
  growth inhibition: 14%
[12]; at 11.0 µM
  growth inhibition: 90% (active)
[12]; at 33.0 µM
  growth inhibition: 93% (active)
[12]; at 100.0 µM
  growth inhibition: 86% (active)
[13]; at 1.2 µM
  growth inhibition: -46%
[13]; at 3.7 µM
  growth inhibition: -36%
[13]; at 11.0 µM
  growth inhibition: 91% (active)
[13]; at 33.0 µM
  growth inhibition: 91% (active)
[13]; at 100.0 µM
  growth inhibition: 85% (active)
[14]; [17]
  growth inhibition: 43%
[14]; [18]
  growth inhibition: 90% (active)
[14]; at 50.0 µM
  growth inhibition: 85.1% (active)
[15]; at 1.2 µM
  growth inhibition: -24%
[15]; at 3.7 µM
  growth inhibition: -4%
[15]; at 11.0 µM
  growth inhibition: 94% (active)
[15]; at 33.0 µM
  growth inhibition: 93% (active)
[15]; at 100.0 µM
  growth inhibition: 89% (active)

## NC(=S)N/N=C1\c2ccccc2CCC1CCC1(O)CCc2ccccc2C1=O (stereo unspecified)
[1]; at 1.2 µM
  growth inhibition: 43%
[1]; at 3.7 µM
  growth inhibition: 47%
[1]; at 11.0 µM
  growth inhibition: 55%
[1]; at 33.0 µM
  growth inhibition: 86% (active)
[1]; at 100.0 µM
  growth inhibition: 85% (active)
[2]; at 1.2 µM
  growth inhibition: 21%
[2]; at 3.7 µM
  growth inhibition: 24%
[2]; at 11.0 µM
  growth inhibition: 19%
[2]; at 33.0 µM
  growth inhibition: 44%
[2]; at 100.0 µM
  growth inhibition: 80% (active)
[3]; at 1.2 µM
  growth inhibition: 36%
[3]; at 3.7 µM
  growth inhibition: 23%
[3]; at 11.0 µM
  growth inhibition: 17%
[3]; at 33.0 µM
  growth inhibition: 23%
[3]; at 100.0 µM
  growth inhibition: 10%
[5]; at 1.2 µM
  growth inhibition: 35%
[5]; at 3.7 µM
  growth inhibition: 19%
[5]; [17]
  growth inhibition: 2%
[5]; at 11.0 µM
  growth inhibition: 49%
[5]; at 33.0 µM
  growth inhibition: 84% (active)
[5]; [18]
  growth inhibition: 52%
[5]; at 50.0 µM
  growth inhibition: 86.8% (active)
[5]; at 100.0 µM
  growth inhibition: 78% (active)
[6]; at 1.2 µM
  growth inhibition: 5%
[6]; at 3.7 µM
  growth inhibition: 13%
[6]; [17]
  growth inhibition: -1%
[6]; at 11.0 µM
  growth inhibition: 16%
[6]; at 33.0 µM
  growth inhibition: 50%
[6]; [18]
  growth inhibition: 55%
[6]; at 50.0 µM
  growth inhibition: 88.2% (active)
[6]; at 100.0 µM
  growth inhibition: 81% (active)
[7]; at 1.2 µM
  growth inhibition: 2%
[7]; at 3.7 µM
  growth inhibition: 7%
[7]; at 11.0 µM
  growth inhibition: 47%
[7]; at 33.0 µM
  growth inhibition: 82% (active)
[7]; at 100.0 µM
  growth inhibition: 86% (active)
[8]; [17]
  growth inhibition: 10%
[8]; [18]
  growth inhibition: 88% (active)
[8]; at 50.0 µM
  growth inhibition: 92.5% (active)
[16]; at 1.2 µM
  growth inhibition: 38%
[16]; at 3.7 µM
  growth inhibition: 36%
[16]; at 11.0 µM
  growth inhibition: 42%
[16]; at 33.0 µM
  growth inhibition: 64%
[16]; at 100.0 µM
  growth inhibition: 82% (active)
[9]; [17]
  growth inhibition: 18%
[9]; [18]
  growth inhibition: 81% (active)
[9]; at 50.0 µM
  growth inhibition: 89.7% (active)
[10]; at 1.2 µM
  growth inhibition: 20%
[10]; at 3.7 µM
  growth inhibition: 13%
[10]; [17]
  growth inhibition: 17%
[10]; at 11.0 µM
  growth inhibition: 34%
[10]; at 33.0 µM
  growth inhibition: 84% (active)
[10]; [18]
  growth inhibition: 83% (active)
[10]; at 50.0 µM
  growth inhibition: 46.1%
[10]; at 100.0 µM
  growth inhibition: 85% (active)
[11]; at 1.2 µM
  growth inhibition: -8%
[11]; at 3.7 µM
  growth inhibition: -7%
[11]; at 11.0 µM
  growth inhibition: 13%
[11]; at 33.0 µM
  growth inhibition: 62%
[11]; at 100.0 µM
  growth inhibition: 83% (active)
[13]; at 1.2 µM
  growth inhibition: 34%
[13]; at 3.7 µM
  growth inhibition: 34%
[13]; at 11.0 µM
  growth inhibition: 63%
[13]; at 33.0 µM
  growth inhibition: 82% (active)
[13]; at 100.0 µM
  growth inhibition: 84% (active)
[14]; [17]
  growth inhibition: 0%
[14]; [18]
  growth inhibition: 83% (active)
[14]; at 50.0 µM
  growth inhibition: 93.3% (active)
[15]; at 1.2 µM
  growth inhibition: 52%
[15]; at 3.7 µM
  growth inhibition: 50%
[15]; at 11.0 µM
  growth inhibition: 63%
[15]; at 33.0 µM
  growth inhibition: 86% (active)
[15]; at 100.0 µM
  growth inhibition: 81% (active)
